In all, about 5,500 compounds went through this assay and about 2,000 (36%) were called active. About 18% were inconclusive and are not listed. Cut-off read from the data, not from the text of the source: active = normalized growth mostly below about 0.91 (no sharp cut-off); inconclusive = no clear call, values can overlap the other calls; inactive = mostly above about 0.92. The list shows a part of the results.
Test: chemical genetic growth profiling, strain panel (AID 1159580);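 note: tested at 20 µM; growth read once vehicle control cultures reached saturation at 30 °C; 1 = growth at the plate median or of vehicle wells; lower values mean less growth of the strain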
Conditions: growth OD

Measured: normalized growth

C/C=C(\C)C(=O)O[C@H]1C[C@@H](OC(C)=O)[C@@]2(C(=O)OC)CO[C@@H]3C2[C@]12CO[C@](O)(C(=O)OC)[C@H]2[C@](C)(C12O[C@@]1(C)[C@H]1C[C@@H]2OC2OC=C[C@@]21O)[C@@H]3O (some centres not stated)
inactive: S. cerevisiae deletion strains, locus YJR075W, strain HOC1, active compounds read low 0.998 | S. cerevisiae deletion strains, locus YKL009W, strain mrt4, active compounds read low 0.996 | S. cerevisiae deletion strains, locus YKL068W, active compounds read low 0.987 | S. cerevisiae deletion strains, locus YKL085W, strain MDH1 (second series), active compounds read low 0.998 | S. cerevisiae deletion strains, locus YKL085W, strain MDH1, active compounds read low 0.998 | S. cerevisiae deletion strains, locus YKL160W, strain elf1, active compounds read low 0.954 | S. cerevisiae deletion strains, locus YKL190W, strain CNB1, active compounds read low 0.997 | S. cerevisiae deletion strains, locus YKR001C, strain vps1, active compounds read low 0.988 | S. cerevisiae deletion strains, locus YKR026C, strain gcn3, active compounds read low 0.992 | S. cerevisiae deletion strains, locus YKR091W, strain srl3, active compounds read low 0.964 | S. cerevisiae deletion strains, locus YLL001W, strain dnm1, active compounds read low 0.965 | S. cerevisiae deletion strains, locus YLL026W, active compounds read low 0.978 | S. cerevisiae deletion strains, locus YLL041C, strain sdh2, active compounds read low 0.975 | S. cerevisiae deletion strains, locus YLR027C, strain aat2, active compounds read low 0.991 | S. cerevisiae deletion strains, locus YLR039C, strain RIC1, active compounds read low 1.04 | S. cerevisiae deletion strains, locus YLR058C, strain SHM2, active compounds read low 0.982 | S. cerevisiae deletion strains, locus YLR102C, strain apc9, active compounds read low 0.979 | S. cerevisiae deletion strains, locus YLR113W, strain HOG1, active compounds read low 1.02 | S. cerevisiae deletion strains, locus YLR221C, strain rsa3, active compounds read low 0.999 | S. cerevisiae deletion strains, locus YLR258W, strain gsy2, active compounds read low 0.969 | S. cerevisiae deletion strains, locus YLR262C, strain YPT6 (second series), active compounds read low 0.968 | S. cerevisiae deletion strains, locus YLR262C, strain YPT6, active compounds read low 1.03 | S. cerevisiae deletion strains, locus YLR268W, strain sec22, active compounds read low 0.913 | S. cerevisiae deletion strains, locus YLR320W, strain mms22, active compounds read low 0.992 | S. cerevisiae deletion strains, locus YLR330W, strain CHS5, active compounds read low 0.996 | S. cerevisiae deletion strains, locus YLR342W, strain FKS1 (second series), active compounds read low 1.05 | S. cerevisiae deletion strains, locus YLR342W, strain FKS1, active compounds read low 0.983 | S. cerevisiae deletion strains, locus YLR357W, strain rsc2, active compounds read low 0.978 | S. cerevisiae deletion strains, locus YLR370C, strain arc18, active compounds read low 0.987 | S. cerevisiae deletion strains, locus YLR371W, strain rom2, active compounds read low 0.971 | S. cerevisiae deletion strains, locus YLR384C, strain iki3, active compounds read low 0.976 | S. cerevisiae deletion strains, locus YLR418C, strain cdc73, active compounds read low 1 | S. cerevisiae deletion strains, locus YML016C, strain PPZ1, active compounds read low 0.985 | S. cerevisiae deletion strains, locus YML032C, strain rad52, active compounds read low 0.957 | S. cerevisiae deletion strains, locus YML120C, strain ndi1, active compounds read low 0.979 | S. cerevisiae deletion strains, locus YML124C, strain tub3, active compounds read low 0.99 | S. cerevisiae deletion strains, locus YMR058W, strain fet3, active compounds read low 0.973 | S. cerevisiae deletion strains, locus YMR078C, strain ctf18, active compounds read low 0.963 | S. cerevisiae deletion strains, locus YMR125W, strain sto1, active compounds read low 0.958 | S. cerevisiae deletion strains, locus YMR129W, active compounds read low 0.991 | S. cerevisiae deletion strains, locus YMR205C, strain PFK2, active compounds read low 0.984 | S. cerevisiae deletion strains, locus YMR223W, strain ubp8, active compounds read low 0.998 | S. cerevisiae deletion strains, locus YMR231W, strain pep5, active compounds read low 0.968 | S. cerevisiae deletion strains, locus YMR263W, strain SAP30, active compounds read low 0.987 | S. cerevisiae deletion strains, locus YMR307W, strain GAS1, active compounds read low 0.987 | S. cerevisiae deletion strains, locus YNL067W, strain RPL9B, active compounds read low 0.979 | S. cerevisiae deletion strains, locus YNL071W, strain lat1, active compounds read low 0.983 | S. cerevisiae deletion strains, locus YNL128W, strain TEP1, active compounds read low 0.993 | S. cerevisiae deletion strains, locus YNL153C, strain GIM3, active compounds read low 0.988 | S. cerevisiae deletion strains, locus YNL183C, strain NPR1, active compounds read low 0.972 | S. cerevisiae deletion strains, locus YNL209W, strain ssb2, active compounds read low 0.989 | S. cerevisiae deletion strains, locus YNL233W, strain BNI4, active compounds read low 0.98 | S. cerevisiae deletion strains, locus YNL248C, strain rpa49, active compounds read low 0.967 | S. cerevisiae deletion strains, locus YNL250W, strain rad50, active compounds read low 0.981 | S. cerevisiae deletion strains, locus YNL271C, strain bni1, active compounds read low 0.97 | S. cerevisiae deletion strains, locus YNL298W, strain CLA4, active compounds read low 0.968 | S. cerevisiae deletion strains, locus YNL307C, strain MCK1, active compounds read low 0.983 | S. cerevisiae deletion strains, locus YNL322C, strain KRE1 (second series), active compounds read low 0.977 | S. cerevisiae deletion strains, locus YNL322C, strain KRE1, active compounds read low 0.995 | S. cerevisiae deletion strains, locus YNR049C, strain mso1, active compounds read low 0.976 | S. cerevisiae deletion strains, locus YNR052C, strain pop2, active compounds read low 0.973 | S. cerevisiae deletion strains, locus YOL006C, strain TOP1, active compounds read low 0.926 | S. cerevisiae deletion strains, locus YOL012C, strain htz1 0.809 | S. cerevisiae deletion strains, locus YOL147C, strain pex11, active compounds read low 0.981 | S. cerevisiae deletion strains, locus YOR001W, strain rrp6, active compounds read low 0.995 | S. cerevisiae deletion strains, locus YOR061W, strain CKA2, active compounds read low 0.989 | S. cerevisiae deletion strains, locus YOR069W, strain VPS5, active compounds read low 0.982 | S. cerevisiae deletion strains, locus YOR070C, strain gyp1, active compounds read low 1 | S. cerevisiae deletion strains, locus YOR080W, strain dia2, active compounds read low 0.991 | S. cerevisiae deletion strains, locus YOR083W, strain WHI5, active compounds read low 0.968 | S. cerevisiae deletion strains, locus YOR106W, strain vam3, active compounds read low 0.938 | S. cerevisiae deletion strains, locus YOR136W, strain idh2, active compounds read low 0.974 | S. cerevisiae deletion strains, locus YOR144C, strain elg1, active compounds read low 0.973 | S. cerevisiae deletion strains, locus YOR184W, strain ser1, active compounds read low 0.967 | S. cerevisiae deletion strains, locus YOR231W, strain MKK1, active compounds read low 0.989 | S. cerevisiae deletion strains, locus YOR265W, strain rbl2, active compounds read low 0.984 | S. cerevisiae deletion strains, locus YOR270C, strain vph1, active compounds read low 0.93 | S. cerevisiae deletion strains, locus YOR290C, strain snf2, active compounds read low 0.946 | S. cerevisiae deletion strains, locus YOR316C, strain cot1, active compounds read low 0.977 | S. cerevisiae deletion strains, locus YPL051W, strain arl3, active compounds read low 0.98 | S. cerevisiae deletion strains, locus YPL055C, strain LGE1, active compounds read low 1.01 | S. cerevisiae deletion strains, locus YPL078C, strain atp4, active compounds read low 0.942 | S. cerevisiae deletion strains, locus YPL106C, strain sse1, active compounds read low 1 | S. cerevisiae deletion strains, locus YPL240C, strain hsp82, active compounds read low 0.985 | S. cerevisiae deletion strains, locus YPL241C, strain CIN2, active compounds read low 1 | S. cerevisiae deletion strains, locus YPL256C, strain CLN2, active compounds read low 0.971 | S. cerevisiae deletion strains, locus YPR119W, strain clb2, active compounds read low 0.991 | S. cerevisiae deletion strains, locus YPR141C, strain kar3, active compounds read low 0.977 | S. cerevisiae deletion strains, locus YPR163C, strain tif3, active compounds read low 0.97 | S. cerevisiae deletion strains, locus YPR167C, strain met16, active compounds read low 0.978 | S. cerevisiae deletion strains, strain wtn01, active compounds read low 0.948 | S. cerevisiae strains, strain wild type, active compounds read low 0.994
